{"source": "ChEMBL document CHEMBL4888484", "about": "“Replenishing the malaria drug discovery pipeline: Screening and hit evaluation of the MMV Hit Generation Library 1 (HGL1) against asexual blood stage Plasmodium falciparum ,using a nano luciferase reporter read-out” (2022)", "note": "In all, about 4,800 compounds went through this assay and about 420 (8.8%) showed an effect of 50% or more. For the sample, strong results were picked, then their nearest neighbours and some compounds at random."}
{"test_system": "Plasmodium falciparum", "experiment": "Confirmatory screen in NF54 nanoGlo assay, in single point, at 2uM, 72h", "assay_type": "functional, Erythrocyte", "conditions": "timepoint 72 hour", "units": {"% Inhibition": "%"}}
{"smiles": "Cc1ccc(CN(C)C2CCCCC2)o1", "% Inhibition": -18}
{"smiles": "Cc1nnc(NC(=O)c2cc(N3CCCC3)ncn2)s1", "% Inhibition": 14}
{"smiles": "Cc1cccc(Cn2ccc(-c3cccc(OCc4ccc(Cl)cc4Cl)c3)n2)c1", "% Inhibition": -4}
{"smiles": "Cc1cccc(CN(Cc2cccc(C)n2)C[C@H]2CCCCO2)n1", "% Inhibition": 90}
{"smiles": "O=C(CCc1ccc(Cl)c(C(F)(F)F)c1)N1CC[C@H](N2CCc3ccccc3C2)C1", "% Inhibition": 52}
{"smiles": "CCc1nc(C)nc(N2CCN(C[C@H](O)COc3ccccc3C)CC2)c1Cc1cccc(C)c1", "% Inhibition": 7}
{"smiles": "CCCCCc1c(C)nc2[nH]n(-c3ccccc3)c(=O)c2c1O", "% Inhibition": -19}
{"smiles": "COC(CNC(=O)OC(C)(C)C)CC(=O)NC1CC(C)CCC1C(C)C", "note": "(stereo not drawn)", "% Inhibition": -7}
{"smiles": "O=C1CC(C(=O)N2CCCCC2c2nc(-c3ccccc3)c[nH]2)CN1", "note": "(stereo not drawn)", "% Inhibition": 3}
{"smiles": "COc1cc(C(=O)NCCN2CCOCC2)cc2occc12", "% Inhibition": -4}
{"smiles": "CN1CCN(c2nc(-c3cccc(C(F)(F)F)c3)nc3c2cnn3Cc2ccccc2)CC1", "% Inhibition": -4}
{"smiles": "O=C(Nc1nc2ccc(F)cc2s1)c1cccc2c(Br)cccc12", "% Inhibition": -1}
{"smiles": "COC(=O)c1ccc(C)c(NC(=O)c2ocnc2C2CC2)c1", "% Inhibition": 2}
{"smiles": "Cc1oc(C(=O)N2CC3(CCCC3)c3ccccc32)cc1S(=O)(=O)N(C)C", "% Inhibition": 4}
{"smiles": "CC[C@H]1Cn2c(C(=O)NCc3ccc4c(c3)OCO4)cc3c(Cl)ccc(c32)O1", "% Inhibition": -11}
{"smiles": "CC1CC(C)(C)CCC1NC(=O)NC1CCN(C)C1=O", "note": "(stereo not drawn)", "% Inhibition": -4}
{"smiles": "Cc1ccc(NC(=O)c2cc3nccc(-c4ccc(F)cc4)n3n2)nc1", "% Inhibition": -7}
{"smiles": "Brc1ccc2c(c1)CN(Cc1c[nH]cn1)CCO2", "% Inhibition": 4}
{"smiles": "COc1ccc(Nc2nnc(-c3ccc(NC(=O)C(=O)NCCCn4ccnc4)cc3)s2)cc1", "% Inhibition": 56}
{"smiles": "Cn1nc(-c2nc(-c3ccc(F)cc3)no2)c2c1CCN(C(=O)c1cccc(Cl)c1)C2", "% Inhibition": -5}
{"smiles": "CCC1CN(CCCN2C(=O)CNC2=O)CCC1c1ccccc1", "note": "(stereo not drawn)", "% Inhibition": 0}
{"smiles": "COc1ccc(CCNC(=O)CCCC(=O)NCc2ccccc2)cc1OC", "% Inhibition": -14}
{"smiles": "CC[N+](C)(CC)CCOc1cc(C)c2ccccc2n1", "% Inhibition": 53}
{"smiles": "C=CCOC(=S)NC(=O)Cc1ccccc1Cl", "% Inhibition": 7}
{"smiles": "COCc1cc2nn(CC(=O)Nc3ccc(F)cc3C)c(=O)n2c(-c2ccccc2)n1", "% Inhibition": -15}
{"smiles": "CN(CCOc1ccc(Cl)cc1Cl)[C@H]1CCS(=O)(=O)C1", "% Inhibition": -7}
{"smiles": "CN1CCCN(c2ccnc3ccsc23)CC1", "% Inhibition": 2}
{"smiles": "Cc1cc(C)cc(Nc2nc(C)cc(=O)n2CC(=O)N2CCN(c3ccc(F)cc3)CC2)c1", "% Inhibition": -1}
{"smiles": "COCCN1C(=O)C[C@H](Nc2ccc3c(c2)CCC3)C1=O", "% Inhibition": 1}
{"smiles": "Cc1ncccc1C(=O)Nc1cccc(Oc2cccnn2)c1", "% Inhibition": 1}
{"smiles": "Cc1oc(=S)n2c1C[C@@H](c1ccccc1)N(Cc1ccccc1)C2", "% Inhibition": -15}
{"smiles": "CCn1cnc2c(N3CCC[C@H](c4ccncc4)C3)ncnc21", "% Inhibition": 68}
{"smiles": "COc1ccc(-c2cc3c(N4CCN(C)CC4)nccn3n2)cc1OC", "% Inhibition": 1}
{"smiles": "O=C(NC1CCOCC1)c1ccc(-c2ccc(F)c(F)c2F)cn1", "% Inhibition": 6}
{"smiles": "Cn1cccc1C(=O)NC1CCN(c2ccc(Cl)c(C#N)n2)CC1", "% Inhibition": -5}
{"smiles": "Cc1cccc(C)c1OCC(=O)Nc1ccc(-c2nc3cc4ccccc4cc3[nH]2)cc1", "% Inhibition": 10}
{"smiles": "COc1cc(C(=O)Nc2scnc2C)cc(OC)c1OC", "% Inhibition": -1}
{"smiles": "Cc1ccc([C@@H]2C=C(C(=O)O)Nc3c(C(N)=O)nnn32)cc1", "% Inhibition": -14}
{"smiles": "CN1CCC(NCC[C@@H](Cc2ccccc2Cl)c2ccc(Cl)cc2)CC1", "% Inhibition": 82}
{"smiles": "COC[C@@H]1CCCN1c1ccc2c(c1)CNCC(=O)N1CC[C@@H](CC(=O)NCCN3CCOCC3)[C@@H](/C=C/CO2)C1", "% Inhibition": -13}
{"smiles": "Cc1cc(C)c2ccc3ccccc3c2n1", "% Inhibition": -4}
{"smiles": "Cc1ccc(C(=O)Nc2ccc3c(c2)OC(C)(C)C(=O)N3)cc1", "% Inhibition": -4}
{"smiles": "Cc1cc(=O)[nH]c(-n2nc(C3CC3)cc2NC(=O)C(c2ccccc2)c2ccccc2)n1", "% Inhibition": 91}
{"smiles": "O=C(Nc1ccc(N2CCC(N3CCCCC3)CC2)cc1C(=O)O)c1ccccc1Cl", "% Inhibition": 4}
{"smiles": "Cc1c(-c2ccc(F)cc2)[nH]c2ccc(CNc3nccc(N(C)C)n3)cc12", "% Inhibition": 29}
{"smiles": "Cc1cc(C(=O)NCc2ccco2)nn1C(F)F", "% Inhibition": -13}
{"smiles": "CC(C)Cn1cc2c(C(F)(F)F)cc(=O)n(CCC(=O)Nc3cc(F)ccc3F)c2n1", "% Inhibition": 1}
{"smiles": "CC(C)NC(=O)c1ccc(CN2C(=O)COc3ccc(C(=O)COc4ccc(F)c(F)c4)cc32)o1", "% Inhibition": 4}
{"smiles": "NC(=O)C1CCN(C(=O)Nc2nc(C(F)(F)F)cs2)CC1", "% Inhibition": 5}
{"smiles": "Cc1cc(C)cc(NC(=O)CCn2c(=O)cc(C(F)(F)F)c3cn(C(C)C)nc32)c1", "% Inhibition": -14}
{"smiles": "O=c1cc(N2CCN(C3CCCC3)CC2)cnn1Cc1ccccc1", "% Inhibition": -13}
{"smiles": "COc1c(Cl)cc(Cl)cc1CNC(C)C", "% Inhibition": 4}
{"smiles": "Cc1nn(C)c(NC(=O)Nc2cccc(Cl)c2)c1C1=CCCCC1", "% Inhibition": -5}
{"smiles": "CC[C@@H](CCNS(=O)(=O)c1cn(C(F)F)nc1C)n1ccc(C(F)(F)F)n1", "% Inhibition": -8}
{"smiles": "C#CCN1C(=O)N[C@@](CC)(C(C)C)C1=O", "% Inhibition": 10}
{"smiles": "Cc1cc[n+]2c(-c3ccccc3)cc(-c3ccccc3)nc2c1", "% Inhibition": 62}
{"smiles": "Cc1ccc(C)c(NC(=O)CN2CCC3(CC2)NC(c2ccc(OC(F)(F)F)cc2)=NO3)c1", "% Inhibition": -3}
{"smiles": "CCNC(=O)NCCOC(=O)c1cccc(C)c1Cl", "% Inhibition": 1}
{"smiles": "Cc1ccc(N2C(=O)C[C@]3(CC3(c3ccccc3)c3ccccc3)C2=O)cc1", "% Inhibition": 66}
{"smiles": "CCn1cc(-c2nc(-c3ccccc3C)no2)c(=O)c2cc(F)c(N3CCCCC3)cc21", "% Inhibition": 47}
{"smiles": "CC1CC(N)CCN1C(=O)c1cccc(-c2noc(C3CC3)n2)c1", "note": "(stereo not drawn)", "% Inhibition": 2}
{"smiles": "COc1ccc(CC(=O)N(c2ccccc2)c2ccccc2)cc1", "% Inhibition": 21}
{"smiles": "COc1ccc(CCN2C(=O)CC[C@H]2c2cn(C)c3ccccc23)cc1OC", "% Inhibition": -1}
